An excerpt weighted towards active compounds, which were near 8.1% of everything screened.
MCF10A rereplic: A quantitative high throughput screen for small molecules that induce DNA re-replication in MCF 10a normal breast cells. MCF 10A DNA re-replication, Hoechst nuclear intensity, 48 h. Potency, µM (titrated, usually from 46.1 µM), without a hit: at the highest dose activity, positive = re-replication, hits mostly activators. 350,000 compounds, 2.9% hits; also: % of control where 0% means no effect; nearly all actives have a fitted effect of over 50% in size
KB-3-1 cytotox: qHTS assay for MDR1-selective chemotherapeutics: Primary screen using the parental adenocarcinoma cell KB-3-1. KB-3-1 viability, CellTiter-Glo ATP luminescence, 72 h. Potency, µM (doses to about 46.1 µM), actives largely listed as cytotoxic. 400,000 compounds, 1.4% hits; also: % is scaled to controls: 0 for no effect and ±100 for the full control effect; nearly all actives have a fitted effect of over 60% in size
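KB-3-1 cells, DMEM (no phenol red) + 10% FBS; compound by pin transfer, 72 h, 37 °C. Readout: CellTiter-Glo luminescence after 10 min. Data normalized, curve-fitted.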
ELG1 repair inh: qHTS screen for small molecules that inhibit ELG1-dependent DNA repair in human embryonic kidney (HEK293T) cells expressing luciferase-tagged ELG1; 330,000 compounds, 2.3% hits; Potency, µM (top dose mostly 46.1 µM), inactives show at the highest dose activity change, negative = inhibition, usual class: inhibitors; HEK293T ELG1-luciferase reporter, luminescence, 16 h; DNA damage induced by 5-fluorouridine; also: % is scaled to controls: 0 for no effect and ±100 for the full control effect; nearly all actives have a fitted effect of over 55% in size
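5-Fluorouridine DNA damage + compound/DMSO, 2,000 cells/well, 16 h, 37 °C/5% CO2. ONE-Glo, 30 min RT, luminescence. Readout = decrease in reporter signal.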
KB-V1 cytotox: qHTS assay for MDR1-selective chemotherapeutics: Primary screen using the drug-selected MDR subline cells KB-V1; KB-V1 MDR cells viability, CellTiter-Glo, 72 h; Potency, µM (top dose mostly 46.1 µM), hits mostly cytotoxic; 400,000 compounds, 3.4% hits; AID 1347076, 2019; also: % is scaled to controls: 0 for no effect and ±100 for the full control effect; nearly all actives have a fitted effect of over 60% in size
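In this primary screen, KB-V1 cells overexpressing P-gp are incubated with library compounds (lowest to highest concentration) for 72 h at 37 degrees C before a luminescent ATP viability read.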
SW480 rereplic: A quantitative high throughput screen for small molecules that induce DNA re-replication in SW480 colon adenocarcinoma cells; SW480 DNA re-replication, Hoechst DNA content imaging, 48 h; Potency, µM (doses to about 46.1 µM), without a hit: top-dose re-replication activation, usual class: activators; 340,000 compounds, 1.8% hits; also: % of control where 0% means no effect; nearly all actives have a fitted effect of over 55% in size
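Image-based read-out: total Hoechst fluorescence of nuclei (405 nm excitation, 500-530 nm emission), with hits raising the fraction of high-intensity nuclei. SW480 colon cells incubated 48 hr with compounds at 37 C.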
The depositor's hits bear a star; i = inactive; ? = inconclusive; nt = no result given; ! = repeats disagree. Calls follow the shape of the dose curve; as a rule, active = well fitted curve in the direction sought with a large enough effect; inconclusive = small, poorly fitted or top-dose-only effect, or another doubt; inactive = no such curve, though single readings can be large; an effect the other way counts as inactive or inconclusive. Potency is read from the fitted curve at half-maximal effect.

SMILES | MCF10A rereplic | KB-3-1 cytotox | ELG1 repair inh | KB-V1 cytotox | SW480 rereplic
CCN(CC)S(=O)(=O)c1cccc(C(=O)NCC(c2ccccc2)N(C)C)c1 (stereo not drawn) | ? | i | 7.6% | ? | -2.8%
COC(=O)c1cccc2c(C(=O)O)cc(-c3ccccc3)nc12 | 0.3% | i | nt | i | -0.4%
CCN(CC)c1ccc(-c2n[nH]c(=S)n2-c2ccccc2)cc1 | ? | 13µM* | ? | 23.1µM* | ?
CC(=O)Nc1ccc(CN(C)c2c(C)nc3ccc(C(=O)N(C)Cc4ccccc4)cn23)cc1 | nt | i | nt | i | nt
CCOC(=O)C1=C(C)N2C(=C(C#N)[C@@H]1c1ccc(C(=O)OC)cc1)SC[C@@]2(O)C(C)(C)C | 20.6µM* | i | ? | ? | ?
N#Cc1c(NC(=O)c2cc(C3CC3)on2)sc2c1CCC2 | 3.26µM* | 13µM* | 12.4% | i | 20.6µM*
Cc1cc2ncn(-c3ncnc4sc5c(c34)CCC(C)C5)c2cc1C (stereo not drawn) | ? | i | -7.4% | 13µM* | 0.1%
S=c1[nH]nc(-c2ccccc2)n1/N=C/c1ccc(-c2ccccc2Cl)o1 | 8.2µM* | i | 21.9% | 13µM* | 0.5%
CN1CCN(C(=O)c2ccc3c(c2)N(C)C(=O)/C(=C/c2cccc(Cl)c2)S3)CC1 | 13µM* | i | 0.7% | i | 4.4%
Cc1nc2cc(-c3ccccc3)sc2c(=O)n1N | 0.3% | 3.66µM* | ? | i | -11.6%
CCOC(COC(=O)c1ccccc1C(=O)O)c1ccccc1 (stereo not drawn) | nt | i | nt | i | nt
Clc1ccc(-c2cnc(Oc3ccccc3)nc2)cc1 | -3.1% | i | ? | i | 3.3%
CCOC(=O)N1CCN(c2cc3nccnc3cc2F)CC1 | -0.2% | i | ? | 20.6µM* | 12.1%
N#Cc1c(NC(=O)/C=C/c2ccco2)sc2c1CCCC2 | ? | 0.411µM* | ? | 1.03µM* | ?
NNC(=O)c1cc2cc3ccccc3nc2s1 | 11.6µM* | i | 22.9% | i | 5.7%
N#Cc1ccc(Oc2nc(Nc3ccc(F)cc3)nc(N3CCCC3)n2)cc1 | -2.3% | i | 16.4µM* | ? | 0.1%
O=C(NCc1ccccc1)C(c1cc2ccccc2o1)n1c(=O)c(-c2ccccc2)nc2ccccc21 (stereo not drawn) | nt | i | nt | i | nt
CCOC(=O)/C(=N/Nc1ccc(C)cc1)S(=O)(=O)c1ccc(Cl)cc1 | ? | i | ? | 16.4µM* | 18.5%
COc1ccc(OC)c(S(=O)(=O)Nc2ccc(Oc3ccccc3)cc2)c1 | ? | i | -6.5% | 20.6µM* | -10.1%
Cc1cc(Cl)ccc1Oc1ncc(-c2ccc(Cl)cc2)cn1 | 26.1% | i | -5.6% | 18.4µM* | 3.4%
Cc1ccc(OCCCCn2cnc3ccccc32)cc1 | 7.8% | i | ? | i | -13.0%
COc1ccc(S(=O)(=O)N2CC(C)N(C(=O)N3CCOCC3)C2)cc1 (stereo not drawn) | 15.9% | i | 11.9% | i | 3.0%
CN(CC(=O)Nc1ccc(N2CCOCC2)cc1)C(=O)c1cn(-c2ccccc2)nc1-c1ccccc1 | 11.7% | i | ? | i | -0.1%
CC(=O)c1cccc(NC(=O)CN2C(=O)NC(C)(c3ccc4c(c3)OCCCO4)C2=O)c1 (stereo not drawn) | -0.8% | i | -19.1% | i | -6.4%
C[C@H]1CCCCO[C@@H](CN(C)C(=O)NC2CCCCC2)[C@@H](C)CN([C@@H](C)CO)C(=O)c2cc(NC(=O)Cc3ccccc3)ccc2O1 | nt | i | nt | i | nt
SMILES | MCF10A rereplic | KB-3-1 cytotox | ELG1 repair inh | KB-V1 cytotox | SW480 rereplic
Cc1cccc2cc(C(c3nnnn3CC3CCCO3)N3CCc4ccccc4C3)c(=O)[nH]c12 (stereo not drawn) | 8.1% | i | -1.9% | ? | -0.2%
Cc1ccc(-c2ccc(/C=N\NC(=O)c3cc4c(ccc5ccccc54)o3)o2)cc1[N+](=O)[O-] | 7.31µM* | ? | ? | ? | 12.5%
Cc1ccc(C)c(SC2=NS(=O)(=O)c3ccccc32)c1 | nt | i | nt | i | nt
COc1cccc(C(=O)NC(=S)Nc2ccccc2N2CCCC2)c1 | 0.0% | ? | -14.1% | i | 3.7%
COc1cc(OC)cc(C(=O)OCn2nnc3ccccc3c2=O)c1 | 1.0% | i | 5.2% | i | -16.8%
Cc1ccc2c(c1)C(=O)C(=O)N2Cc1ccc(Br)cc1 | ? | i | ? | ? | 18.4µM*
COc1ccc(NC(=O)c2sc3nc(-c4cccnc4)ccc3c2N)cc1OC | 14.6µM* | i | -1.4% | i | ?
COc1ccc(C2=CC(c3sccc3C)n3nnnc3N2)cc1 (stereo not drawn) | ? | i | ? | i | 14.6%
C=CC[C@H]1Cc2c(cccc2[N+](=O)[O-])[C@H](CC=C)N1 | 2.2% | i | ? | i | ?
Cc1ccccc1-n1sc2cc(F)ccc2c1=O | 16.4µM* | ? | ? | ? | ?
COc1ccc(CCNC(=O)CCN2C(=O)C(C)Oc3ccc(C)cc32)cc1OC (stereo not drawn) | -0.1% | i | -26.5% | 8.2µM* | 0.2%
CC1CCCN(S(=O)(=O)c2ccc(C(=O)Nc3ccccc3-c3nc4ccccc4[nH]3)cc2)C1 (stereo not drawn) | -0.2% | i | ? | i | -2.0%
CCN(CC)S(=O)(=O)c1ccc(N2CCN(C)CC2)c(NC(=O)CSCC(=O)Nc2cccc(C)c2)c1 | ? | i | ? | i | -36.7%
Cc1ccccc1C(=O)Nc1ccccc1-c1nnn(CC(=O)Nc2ccc3c(c2)OCCO3)n1 | 23.1µM* | ? | 10.0% | 3.66µM* | 13.6%
CCCCCCCCCCOC(=O)Cn1c(COc2ccccc2C)[n+](C)c2ccccc21 | ? | ? | ? | i | ?
Cc1c(CN2CCCC(C(=O)Nc3cccc(-n4cccn4)c3)C2)cnn1C (stereo not drawn) | ? | i | 9.5% | i | ?
Cc1ccc(S(=O)(=O)C(NC(=O)c2ccccc2)=C(Cl)Cl)cc1 | 6.51µM* | ? | nt | ? | ?
CCOC(=O)C(C)N1N=C(/C=C/c2ccc(C)cc2)CCC1=O (stereo not drawn) | 16.3% | ? | 0.1% | 16.4µM* | 13.6%
O=C(N/N=C1\CC(c2ccccc2)Oc2ccccc21)c1cccnc1 (stereo not drawn) | 7.3% | i | ? | ? | ?
O=C(N/N=C/c1ccccc1[N+](=O)[O-])c1cccs1 | 0.6% | i | ? | i | -6.2%
CN(C)c1ccc(NC(=O)c2ccc3c(c2)nnn3C)cc1 | ? | i | ? | i | 16.4µM*
COc1cc2c(cc1OC)CN(C(=O)c1ccc(Br)o1)CC2 | 0.7% | i | 14.9% | i | -10.7%
